Among the test systems are NCI-H23 lung; NCI-H226 lung; NCI-H322M lung; HOP-62 NSCLC; NCI-H460 lung; HOP-92 NSCLC; A549/ATCC NSCLC; 786-0 renal; COLO 205 colon; DU-145 prostate; K-562 leukemia; MALME-3M melanoma; MDA-MB-231 breast; RXF 393 renal; SF-268 CNS; SF-295 CNS; SF-539 CNS; UACC-257 melanoma; M14 melanoma; NCI-H522 lung.
Holding throughout (assay): NCI-60 one-dose screen, 48 h (100 = growth as untreated, 0 = no growth, -100 = all killed)
Common to all, as to conditions: 10 µM unless noted

Compounds without any hit were thinned out: in the full panel of roughly 83,000, 20% have a hit.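 Negative percent growth values reflect cell death: -40 means 40% of the cells present at the start died, and -100 means all died.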 Values without a mark were called inactive. Calls of active or inactive are those of the source. The calls were made as follows: active = growth percent below 10; inactive = the rest.

Take `COc1ccc(C(=O)N2NC(=O)/C(=C/c3cn(-c4ccccc4)nc3-c3ccccc3)N=C2c2ccccc2)cc1`: the growth in the assay on NCI-H23 lung is 97.3%; with NCI-H226 lung, 102%; with NCI-H322M lung, 97.3%; in the assay on HOP-62 NSCLC, 115%; in the assay on NCI-H460 lung, 106%; in the assay with HOP-92 NSCLC it was 100%. The growth in the assay on A549/ATCC NSCLC is 91.6%; in the assay with 786-0 renal, 93%; in the assay with COLO 205 colon, 120%; with DU-145 prostate, 108%; in the assay with K-562 leukemia, 105%; in the assay with MALME-3M melanoma, 105%. For the same compound, the growth with MDA-MB-231 breast is 93.8%; in the assay with RXF 393 renal, 104%; in the assay with SF-268 CNS, 98.2%; in the assay with SF-295 CNS it was 86.9%; in the assay on SF-539 CNS it was 115%; in the assay on UACC-257 melanoma, 95%. Moreover, the growth in the assay on M14 melanoma is 110%.

With `O=c1[nH]c2ccc(Br)cc2c2c1C(c1ccc(Cl)cc1)c1c(ncn3nc(-c4ccco4)nc13)O2` (centres undefined), the growth in the assay on NCI-H23 lung is 76.1%; in the assay on NCI-H226 lung it was 65.5%; in the assay with NCI-H322M lung it was 75.3%; with HOP-62 NSCLC, 50%; in the assay on NCI-H460 lung, 85.1%; in the assay on HOP-92 NSCLC, 37.7%. In addition, the growth in the assay on NCI-H522 lung is 69.4%; in the assay with A549/ATCC NSCLC it was 74.8%; with COLO 205 colon, 91%; in the assay with DU-145 prostate it was 90%; in the assay on K-562 leukemia, 80%; with MALME-3M melanoma it was 77.5%. In addition, the growth is 48.6% in the assay on MDA-MB-231 breast; 59.1% in the assay on RXF 393 renal; 74.3% with SF-268 CNS; 87.9% with SF-295 CNS; 65.5% with SF-539 CNS; 98.3% in the assay on UACC-257 melanoma. Further, in the assay on M14 melanoma, the growth was 74.9%.

Regarding `O=S(=O)(c1ccc(OCCO)cc1)c1ccc(OCCO)cc1`, the growth in the assay on NCI-H23 lung is 106%; in the assay on NCI-H226 lung it was 106%; in the assay on NCI-H322M lung, 91.8%; with HOP-62 NSCLC, 114%; in the assay on NCI-H460 lung, 104%; in the assay with HOP-92 NSCLC, 87.2%. Moreover, the growth in the assay on NCI-H522 lung is 82.7%; with A549/ATCC NSCLC it was 101%; in the assay with 786-0 renal, 112%; in the assay with COLO 205 colon, 132%; in the assay on K-562 leukemia, 101%; in the assay with MALME-3M melanoma it was 98.6%. Also, the growth is 112% with MDA-MB-231 breast; 119% in the assay with RXF 393 renal; 122% in the assay with SF-268 CNS; 118% in the assay with SF-295 CNS; 110% in the assay with SF-539 CNS; 85.7% in the assay with UACC-257 melanoma. Moreover, the growth in the assay on M14 melanoma is 102%.

Take `CCO/C=N/C1=C(C#N)C(c2ccc(Cl)cc2)c2c(c3ccccc3n(C)c2=O)O1` (centres undefined): the growth in the assay with NCI-H23 lung is 80.3%; with NCI-H226 lung it was 91.3%; in the assay on NCI-H322M lung, 85.9%; in the assay on HOP-62 NSCLC it was 64.6%; in the assay on NCI-H460 lung it was 79.9%; in the assay on HOP-92 NSCLC, 79.2%. Further, the growth was 58.7% in the assay on NCI-H522 lung; 63.4% with A549/ATCC NSCLC; 71.5% with COLO 205 colon; 95.1% with DU-145 prostate; 19.6% in the assay with K-562 leukemia; 55.7% with MALME-3M melanoma. Moreover, the growth in the assay on MDA-MB-231 breast is 51.2%; in the assay with RXF 393 renal, 56.8%; in the assay with SF-268 CNS, 80%; in the assay on SF-295 CNS, 57.3%; with SF-539 CNS, 72.2%; with UACC-257 melanoma, 90.3%. The growth in the assay on M14 melanoma was 57.2%.

Turning to `O=C(O)/C=C/C(=O)c1ccc(Cl)cc1`, the growth with NCI-H23 lung was 116%; in the assay with NCI-H226 lung, 113%; with NCI-H322M lung it was 104%; with HOP-62 NSCLC it was 112%; in the assay with NCI-H460 lung, 112%; with HOP-92 NSCLC, 119%. Moreover, the growth was 80.4% in the assay on NCI-H522 lung; 95.3% with A549/ATCC NSCLC; 105% in the assay with 786-0 renal; 120% in the assay on COLO 205 colon; 109% in the assay with DU-145 prostate; 110% in the assay with MALME-3M melanoma. Moreover, the growth was 122% in the assay with MDA-MB-231 breast; 125% with RXF 393 renal; 96.6% in the assay on SF-268 CNS; 123% in the assay with SF-295 CNS; 107% in the assay on SF-539 CNS; 93.2% with UACC-257 melanoma. Besides, the growth with M14 melanoma is 101%.

As to `CC(O)CN1CCCCC1` (centres undefined), the growth in the assay on NCI-H23 lung is 100%; in the assay on NCI-H226 lung, 106%; in the assay with NCI-H322M lung it was 111%; with HOP-62 NSCLC it was 122%; in the assay with NCI-H460 lung, 104%; in the assay with HOP-92 NSCLC it was 111%. Further, the growth was 88.8% in the assay on NCI-H522 lung; 105% with A549/ATCC NSCLC; 105% in the assay with 786-0 renal; 111% with COLO 205 colon; 117% in the assay on DU-145 prostate; 112% in the assay on MALME-3M melanoma. For the same compound, the growth was 105% in the assay with MDA-MB-231 breast; 108% in the assay on RXF 393 renal; 101% in the assay with SF-268 CNS; 104% with SF-295 CNS; 111% with SF-539 CNS; 104% in the assay with UACC-257 melanoma. In addition, the growth in the assay on M14 melanoma is 105%.

As for `O=C1CCCCC1(c1ccccc1)c1ccccc1`, the growth with NCI-H23 lung was 98.8%; in the assay with NCI-H226 lung, 99.8%; in the assay with NCI-H322M lung, 111%; in the assay with HOP-62 NSCLC, 103%; in the assay with NCI-H460 lung, 103%; in the assay with HOP-92 NSCLC it was 89.3%. Also, the growth in the assay on NCI-H522 lung was 99%; with A549/ATCC NSCLC, 110%; in the assay on 786-0 renal it was 109%; in the assay on COLO 205 colon, 109%; in the assay with MDA-MB-231 breast it was 101%; in the assay on RXF 393 renal, 93.8%. For the same compound, the growth was 98.2% with SF-268 CNS; 97% with SF-295 CNS; 94% in the assay on SF-539 CNS; 106% in the assay on UACC-257 melanoma; 99% with M14 melanoma.

For the compound `CCN1CCN(CC(=O)N2c3cccc4cccc(c34)N(C(=O)CN3CCN(CC)CC3)C2c2cn(-c3ccccc3)nc2-c2cccc([N+](=O)[O-])c2)CC1`, the growth was 13.7% in the assay with NCI-H23 lung; -28.3% (active) in the assay with NCI-H226 lung; 25.3% with NCI-H322M lung; 0.226% (active) in the assay on HOP-62 NSCLC; -37.9% (active) with NCI-H460 lung; 61.4% with HOP-92 NSCLC. Besides, the growth with NCI-H522 lung was -64.7% (active); in the assay on A549/ATCC NSCLC, 12.9%; in the assay on COLO 205 colon, -66.9% (active); in the assay on DU-145 prostate, 28.3%; with K-562 leukemia it was -52.9% (active); in the assay on MALME-3M melanoma, -91.3% (active). The growth in the assay on MDA-MB-231 breast is -66.1% (active); with RXF 393 renal, 3.79% (active); in the assay with SF-268 CNS, 16.6%; in the assay on SF-295 CNS it was -50.3% (active); in the assay with SF-539 CNS, -89.2% (active); with UACC-257 melanoma it was -83.1% (active). In addition, the growth in the assay on M14 melanoma is -81.6% (active).

Consider `COc1ccc(/C=C\c2cc(OC)c(OC)c(OC)c2)cc1OC(=O)c1cccc(Cn2cc(CCOC(=O)c3cccc(Cn4nnc5c4C(=O)c4ccccc4C5=O)c3)nn2)c1`, for which the growth in the assay with NCI-H23 lung was 33.1%; with NCI-H226 lung it was 58.4%; in the assay with NCI-H322M lung it was 50.5%; in the assay on HOP-62 NSCLC it was 14.9%; in the assay on NCI-H460 lung, 5.39% (active); with HOP-92 NSCLC, 52.6%. Besides, the growth is 6.06% (active) in the assay on NCI-H522 lung; 17.3% in the assay with A549/ATCC NSCLC; -25.2% (active) with COLO 205 colon; 7.26% (active) in the assay with DU-145 prostate; 8.24% (active) in the assay with K-562 leukemia; 41.5% in the assay on MALME-3M melanoma. In addition, the growth in the assay on MDA-MB-231 breast is 21.6%; in the assay with RXF 393 renal, 15.9%; in the assay with SF-268 CNS it was 27.7%; in the assay on SF-295 CNS, 11%; in the assay with SF-539 CNS it was -22.5% (active); in the assay with UACC-257 melanoma, 67.3%. In the assay with M14 melanoma, the growth is -0.552% (active).

The values above are taken from PubChem BioAssay (NCI).
